From PubChem
In the library only some 19% were active in any assay of this set; here they are far more common.
TDP1 cell CPT: growth inhibition of DT40 Tdp1-/-;hTDP1 cells with camptothecin (screen for TDP1 inhibitors). chicken DT40 Tdp1-/-;hTDP1 cells + 20 nM CPT, ATP luminescence, 48 h. Potency, µM (series often up to 46.2 µM), for inactives: at the highest dose activity change, negative = growth inhibition, most hits filed as inhibitors. 420,000 compounds, 12% hits. AID 686979; further: potency means the concentration at half of the fitted maximal effect; nearly all actives have a fitted effect of over 55% in size
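Chicken DT40 Tdp1-/- cells complemented with human TDP1, 400 cells/well, exposed to compounds plus 20 nM camptothecin for at least 48 h at 37 C; viability read as ATP content by CellTiter-Glo luminescence.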
HT1080NT lethal: kills 2HG-producing HT-1080-NT fibrosarcoma cells | HT-1080-NT fibrosarcoma viability, CellTiter-Glo ATP luminescence, 48 h | Potency, µM (highest dose often 46.1 µM), for inactives: at the highest dose activity, negative = less viability, most hits filed as cytotoxic | AID 686970 | 360,000 compounds, 1.6% hits;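 further: NT is the 2HG producing partner of a matched IDH1 knockdown line; potency means the concentration at half of the fitted maximal effect; 0% = DMSO-treated cells and -100% = media-only wells without cells; nearly all actives have a fitted effect of over 55% in size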
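Fibrosarcoma NT cells, 750 per well in 5% FBS RPMI, were exposed to compound for 48 hours. Viability: CellTiter-Glo luminescence.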
HT1080 IDH1KD tx: toxicity to HT-1080 IDH1 knockdown cells (counter line); HT-1080 IDH1 knockdown viability, ATP luminescence, 48 h; Potency, µM (series often up to 46.1 µM), for the others: at the highest dose activity, negative = toxicity, hits mostly cytotoxic; AID 686971; 360,000 compounds, 2% hits;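 further: potency means the concentration at half of the fitted maximal effect; 0% = DMSO wells and -100% = cell-free medium wells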
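HT-1080-IDH1KD cells (IDH1 knocked down), 750/well in RPMI with 5% FBS, treated with compound 48 h at 37 degrees C. Viability by CellTiter-Glo luminescence, normalised to DMSO and no-cell wells; concentration-response curves classed.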
IL-1B inflam inh: inhibitors of inflammasome signaling (IL-1 beta secretion); AID 743279; activity change, % at 57.5 µM; 360,000 compounds, 4.7% hits; THP-1 LPS/ATP IL-1B secretion, AlphaLISA, 16 h; active compounds read low; in the data active means activity change below about -50%; inconclusive means mostly about -30% to -49%
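THP-1 cells pretreated 1 hr with compounds (up to 57.5 uM final), then stimulated with LPS (250 ng/mL final) plus ATP (1.25 mM final); secreted IL-1B measured by AlphaLISA after 16 hr, decreased signal indicating inhibition.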
ELG1 DNA repair: inhibitors of ELG1-dependent DNA repair in HEK293T cells. HEK293T ELG1-luciferase reporter, luminescence, 16 h; DNA damage induced by 5-fluorouridine. Potency, µM (titrated, usually from 46.1 µM), inactives show at the highest dose activity change, negative = inhibition, actives largely listed as inhibitors. 330,000 compounds, 2.3% hits. AID 504467; further: potency means the concentration at half of the fitted maximal effect; nearly all actives have a fitted effect of over 55% in size
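Luminescence from the luciferase reporter, measured 30 min after ONE-Glo reagent at room temperature, was the read-out. Beforehand, 2,000 cells per well were exposed for 16 hr at 37 °C to 5-fluorouridine together with compound or vehicle.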
DT40 TDP1 no CPT: qHTS for Inhibitors of human tyrosyl-DNA phosphodiesterase 1 (TDP1): qHTS in cells in absence of CPT | DT40 Tdp1-/- hTDP1 cells, no CPT, ATP luminescence, 48 h | Potency, µM (highest dose often 46.2 µM), for the others: at the highest dose activity change, negative = growth inhibition, actives largely listed as inhibitors | 420,000 compounds, 15% hits; further: potency means the concentration at half of the fitted maximal effect; nearly all actives have a fitted effect of over 55% in size
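Growth of hTDP1-complemented DT40 Tdp1-knockout cells is measured by ATP luminescence after at least 48 hr compound exposure at 37 °C, with DMSO substituting for the 20 nM CPT used in the parallel screen.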
* marks the source's active call; other numbers are inactive results; ? = inconclusive; nt = no result shown. Unless noted, the call rests on the fitted dose curve; in most records, active means well fitted curve in the direction sought with a large enough effect; inconclusive means small, poorly fitted or top-dose-only effect, or another doubt; inactive means no such curve, though single readings can be large; an effect the other way counts as inactive or inconclusive. Unless noted, on the % scale 0 is the no-effect control and ±100 the full control effect.

SMILES	TDP1 cell CPT	HT1080NT lethal	HT1080 IDH1KD tx	IL-1B inflam inh	ELG1 DNA repair	DT40 TDP1 no CPT
COc1ccccc1CNC(=O)c1cnn2c(C(F)F)cc(C)nc12	?	2%	1%	?	23µM*	?
CCC(O)C1CCN(C(=O)c2ccc(OC3CCN(Cc4ccccn4)CC3)cc2)CC1 (centres undefined)	-11%	-4%	6%	12	2%	20%
CC(=O)c1ccc(N2CCN(C(=O)c3cccs3)C(C)C2)c(F)c1 (centres undefined)	?	5%	2%	-13	?	21µM*
Cc1ccc(NC(=O)CSc2ccc(Br)cc2)cc1S(=O)(=O)N1CCOCC1	18µM*	-29%	-4%	?	?	26µM*
O=C1c2ccccc2NC(c2cc(Br)c3c(c2)OCO3)N1Cc1ccco1 (centres undefined)	?	nt	nt	nt	nt	18µM*
C[C@H](NC(=O)c1ncn(Cc2ccccc2)c1C(=O)N[C@@H](C)c1ccccc1)c1ccccc1	?	?	-10%	15	-14%	?
CCn1c(=O)n(CC2CCC(C(=O)NC(C)C)CC2)c(=O)c2sccc21 (centres undefined)	-3%	nt	nt	nt	nt	-4%
Cc1ccccc1C(=O)NNC(=O)CCC(=O)Nc1cccc(Cl)c1C	-3%	-5%	-4%	11	?	-21%
Cc1cc(C)nc(S[C@@H]2C[C@@H](C(=O)N3CCCN(C)CC3)N(Cc3cc(F)ccc3F)C2)n1	-8%	nt	nt	nt	nt	-6%
O=C(O)c1ccc(Cl)cc1NC(=O)C1CCN(S(=O)(=O)c2cccs2)CC1	16%	7%	2%	10	nt	-2%
O=C(NCc1nc(-c2ccc(C(F)(F)F)cc2)no1)Nc1cc(Cl)cc(Cl)c1	10µM*	?	?	-94*	?	12µM*
NC(=O)[C@H]1CC2(CC(c3cccc(NC(=O)CC(c4ccccc4)c4ccccc4)c3)=NO2)CN1C(=O)C(c1ccccc1)c1ccccc1 (some centres undefined)	18µM*	6%	3%	-15	-11%	?
CCCNC(=O)C1(C)CCN(C(=O)c2ccc3sccc3c2)C1 (centres undefined)	-12%	-2%	0%	11	nt	-7%
CC1(C(=O)NC2CCN(Cc3ccccc3)CC2)CCN1Cc1cc2ccccc2o1 (centres undefined)	?	-21%	-12%	-12	nt	-85%
Cc1ccc(S(=O)(=O)CCC(=O)OC2CC(C)OC2=O)cc1 (centres undefined)	20%	0%	0%	17	0%	-15%
Cc1cccc(C(=O)NNc2ncnc3c2cnn3-c2ccc(C)c(Cl)c2)c1	-21%	nt	nt	nt	nt	0%
CNC(=O)OCc1cocc1COC(=O)NC	-1%	12%	19%	-7	nt	-16%
CCOC(=O)N1CCC(N2C(=O)c3ccccc3C2Nc2cc(C)cc(C)c2)CC1 (centres undefined)	?	-8%	-17%	-3	-11%	15µM*
O=C(Nc1ccc(F)cc1)C(c1ccnc2ccccc12)N1CCN(C(=O)c2ccco2)CC1 (centres undefined)	9%	0%	-10%	-7	nt	-10%
CCCNc1nc2c(c(=O)n(C)c(=O)n2C)n1CCc1ccccc1	5µM*	?	-11%	-23	?	7.1µM*
Cc1ccc(CC2SC(N)=NC2=O)cc1 (centres undefined)	5%	0%	-1%	0	14%	-2%
O=C(N/N=C(\CC(=O)c1cccs1)C(F)(F)F)c1cccnc1	?	-12%	-26%	37	0%	23µM*
Cc1nn(Cc2ccc(Cl)cc2Cl)c(C)c1NC(=O)c1sc2ccccc2c1Cl	-26%	11%	10%	-3	-3%	-28%
COCC(C)n1c(SCc2cc(=O)n3cc(C)ccc3n2)nc2ccccc2c1=O (centres undefined)	?	-25%	?	5	?	10µM*
CC(=O)C(C)n1c(CN(C)Cc2ccccc2)nc2c1c(=O)n(C)c(=O)n2C (centres undefined)	8.2µM*	-5%	-8%	9	2%	8.2µM*
